Laboratory results reported in PubChem BioAssay AID602442 (National Center for Advancing Translational Sciences (NCATS), 2012).
Calls of active or inactive are those of the source. No rule for the calls is given here.

biological target: Thyrotropin receptor (Homo sapiens) (UniProt P16473); test: qHTS for antagonists of the Thyroid Stimulation Hormone Receptor: Hit Validation for Inverse Agonism; conditions: active compounds read high
From the text: The thyroid-stimulating hormone receptor (TSHR) is a member of the 7 trans-membrane-spanning receptor (7TMR) family of cell surface receptors. TSHR-mediated hyperthyroidism is important in thyroid pathology. The development of small molecule antagonists of TSHR may lead to therapeutic approaches for TSHR-mediated hyperthyroidism caused by constitutively activating mutations or stimulating auto-antibodies associated with Graves' disease. Graves' disease is the leading cause of hyperthyroidism and is caused by autoantibodies that stimulate TSHR (TsAbs) causing thyroid growth and unregulated overproduction of thyroid hormones and existing treatments have liabilities (agranulocytosis). In addition, TSHRs are known to be expressed in multiple extrathyroidal tissues including bone, brain, kidney, testis, fat and cells of the immune system but the role of the TSHR in these tissues is not clear. Therefore, TSHR antagonists/inverse agonists could be used as probes of extrathyroidal TSHR function. Finally, TSHR inverse agonists, which are a subclass of antagonists that inhibit agonist-independent (or basal or constitutive) TSHR signaling, could be used to inhibit TSH-independent signaling in patients with recurrent or metastatic thyroid cancer who are receiving thyroid hormone to suppress TSH. […]

Thyrotropin receptor (Homo sapiens), sequence (P16473 whole entry, looked up): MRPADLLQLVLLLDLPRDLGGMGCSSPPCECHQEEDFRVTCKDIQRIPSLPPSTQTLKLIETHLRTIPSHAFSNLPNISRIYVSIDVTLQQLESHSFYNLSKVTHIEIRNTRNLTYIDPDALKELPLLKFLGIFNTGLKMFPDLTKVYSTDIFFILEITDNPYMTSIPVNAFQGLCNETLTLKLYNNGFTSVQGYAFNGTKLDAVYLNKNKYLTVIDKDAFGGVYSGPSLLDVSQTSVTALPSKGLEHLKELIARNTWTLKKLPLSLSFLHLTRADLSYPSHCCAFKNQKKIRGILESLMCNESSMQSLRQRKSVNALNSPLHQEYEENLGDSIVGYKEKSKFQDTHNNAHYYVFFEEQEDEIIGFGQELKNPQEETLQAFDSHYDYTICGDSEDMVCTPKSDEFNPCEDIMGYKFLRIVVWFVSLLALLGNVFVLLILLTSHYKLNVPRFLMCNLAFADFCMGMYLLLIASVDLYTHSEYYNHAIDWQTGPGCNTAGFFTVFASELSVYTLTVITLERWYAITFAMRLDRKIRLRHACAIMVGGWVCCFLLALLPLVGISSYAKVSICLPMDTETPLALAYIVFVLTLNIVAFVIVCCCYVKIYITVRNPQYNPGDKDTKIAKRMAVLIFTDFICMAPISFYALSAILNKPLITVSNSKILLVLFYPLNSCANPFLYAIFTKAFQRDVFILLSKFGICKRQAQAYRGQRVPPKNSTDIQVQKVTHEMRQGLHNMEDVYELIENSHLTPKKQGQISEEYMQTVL

For `COC(=O)C1=C(c2ccc(-c3ccccc3)c(F)c2)C[C@@H]2CC[C@H]1N2C(=O)NCCOc1ccccc1`, which max inhibition is on record?
The max inhibition was 75% (active).
